For 9 compounds, composite z-score, composite Z-score and z-score results are on record in PubChem BioAssay.

One assay has as its target Albumin (Bos taurus) (UniProt P02769). Briefly: compounds binding labelled BSA control protein – biochemical, small-molecule microarray, Alexa647 label, 635/667 nm fluorescence, artefact control for SMM control protein annotation, profiling panel (AID 1118).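 Note: score merges 667 nm emission intensity and signal-to-noise per printed compound spot.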 The following applies: BSA-A647 binding, fluorescence 635 nm, higher = more signal.
Assay [1] can be described thus: probe aXIP binding to arrayed compounds – biochemical, NeuroSMM set, 635/667 nm fluorescence, primary screen (AID 1119).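 Note: probe is the protein aXip251-270 applied at 1 µg/mL to compound-printed slides; binding of probe to printed compounds measured as 667 nm fluorescence plus signal to noise.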 The following applies: small-molecule microarray, higher = more signal, called active from +8 up or from −8 down.
A short description of assay [2]: probe aNOTCH3 binding on compound microarray – biochemical, small-molecule microarray, 635/667 nm fluorescence, primary screen (AID 1120).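 Note: probe is a biotin-tagged antibody raised against NOTCH3 rather than NOTCH3 protein; score merges spot fluorescence near 667 nm with spot signal to noise.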 The conditions noted are these: higher = more signal.
Assay [3] can be described thus: probe aNOTCH2 binding on compound microarray – biochemical, small-molecule microarray, 635/667 nm fluorescence, primary screen (AID 1121).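 Note: score merges feature fluorescence read at 667 nm with its signal to noise.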 The conditions noted are these: higher = more signal.
The target of assay [4] is Carbonic anhydrase 2 (Homo sapiens) (UniProt P00918). Briefly: compounds binding carbonic anhydrase 2 – biochemical, small-molecule microarray, Alexa647-labelled CAII, profiling panel (AID 1122). The following applies: CAII-A647 binding fluorescence, higher = more signal.
Assay [5] in a line: COS7 lysate on small-molecule microarray, probe aHis, 635 nm (AID 1123).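 Note: z-score combines 667nm fluorescence intensity with signal-to-noise per printed compound spot.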 The conditions noted are these: COS7 cell lysate, fluorescence, higher = more signal.
A short description of assay [6]: probe aLAP1 signal on lysate-treated microarray – cell lysate, small-molecule microarray, COS7 lysate, primary screen (AID 1124).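 Note: lysate comes from COS7 cells expressing LAP1 and is applied at 0.3 µg/mL; score merges spot fluorescence near 667 nm with signal-to-noise over triplicate slides.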 The conditions noted are these: probe aLAP1, fluorescence, higher = more signal.
The next assay has as its system Sam68 (KHDRBS1). The experiment in a line: compounds binding KHDRBS1 protein – biochemical, small-molecule microarray, 635 nm fluorescence, primary screen (AID 1125).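 Note: score merges 667 nm channel intensity with signal to noise over triplicate slides.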 The following applies: higher = more signal.
Assay [7] relates to Chordin-like protein 2 (CHRDL2). Briefly: compounds binding chordin-like 2 – biochemical, small-molecule microarray, 635 nm fluorescence, primary screen (AID 1126).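 Note: printed compound slides probed with Chrdl2 protein at 4 µg/mL for 1 h at 4 C; score merges 667 nm emission intensity with signal to noise over three replicate slides.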 The following applies: fluorescence 635 nm, higher = more signal.
For assay [8], the target named is Concanavalin-A (Canavalia ensiformis) (UniProt P02866). Briefly: compounds binding concanavalin A lectin – biochemical, small-molecule microarray, Alexa647 label, 635 nm, artefact control for SMM control protein annotation, primary screen (AID 1127).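 Note: z combines 667 nm emission intensity with signal-to-noise across three replicate slides.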 The conditions noted are these: ConA-A647 binding fluorescence, higher = more signal.
The nature of assay [9]: compounds binding Alexa647 anti-His antibody – biochemical, small-molecule microarray, 635 nm fluorescence, artefact control for SMM control protein annotation, primary screen (AID 1128).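 Note: score merges feature fluorescence with signal-to-noise for each printed compound spot.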 The conditions noted are these: higher = more signal.
Assay [10] deals with Human papillomavirus type 1a E7 protein (residues 1-88). Briefly: HPV1a E7 small-molecule binders, primary screen, biochemical, small-molecule microarray, residues 1-88, 635 nm (AID 1129). The conditions noted are these: small-molecule microarray binding, fluorescence 635 nm; higher = more signal.
The target of assay [11] is Focal adhesion kinase 1 (Homo sapiens) (UniProt Q05397). Briefly: PTK2 protein binding on printed compound slides – biochemical, small-molecule microarray, 635/667 nm fluorescence, BSA, DTT, primary screen (AID 1130).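 Note: composite of spot emission at 667 nm and signal to noise over triplicate slides.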 The following applies: 635 nm fluorescence, higher = more signal.
In assay [12] the test system is Fibrinogen (Alexa647-labelled). The experiment in a line: Alexa647-fibrinogen binding to printed small molecules – biochemical, small-molecule microarray, 635/667 nm fluorescence, artefact control for SMM control-protein annotation, profiling panel (AID 1131).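 Note: z-score merges 667 nm fluorescence with per-spot signal-to-noise over triplicate slides.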 The following applies: fibrinogen-A647 binding fluorescence, higher = more signal.
The target of assay [13] is Follistatin (Homo sapiens) (UniProt P19883). Briefly: FST protein binding to printed compounds – biochemical, small-molecule microarray, 635/667 nm fluorescence, primary screen (AID 1132). The following applies: 635 nm fluorescence, higher = more signal.
Assay [14] concerns the target Fibroblast growth factor 2 (Homo sapiens) (UniProt P09038). The experiment in a line: basic fibroblast growth factor binding to printed compounds – biochemical, small-molecule microarray, 635/667 nm fluorescence, primary screen (AID 1133). The following applies: FGF2, fluorescence 635/667, higher = more signal.
Assay [15] can be described thus: JC-1 mitochondrial potential readout, lung cancer cells – cell-based, A549, JC-1 fluorescence, basal, 24 h, 100 nL, profiling panel (AID 1138).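 Note: A549 lung adenocarcinoma cells under basal conditions with no added stimulus; test concentration not given here.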 The conditions noted are these: higher = more signal.
In the next assay the test system is Lefty1. The experiment in a line: Lefty1 protein binding to printed compounds – biochemical, small-molecule microarray, 635/667 nm fluorescence, primary screen (AID 1139). The conditions noted are these: fluorescence 635/667, higher = more signal.
Assay [16] deals with wheat germ agglutinin (Triticum aestivum), Alexa647-labelled. Briefly: Alexa647-WGA lectin binding to printed small molecules – biochemical, small-molecule microarray, 635/667 nm fluorescence, artefact control for SMM control-protein annotation, profiling panel (AID 1140).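 Note: score merges 667 nm feature emission with signal to noise over triplicate slides.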 The conditions noted are these: WGA-A647 binding, 635 nm fluorescence, higher = more signal.
The target of assay [17] is Luciferin 4-monooxygenase (Photinus pyralis) (UniProt P08659). Briefly: inhibition of purified Photinus pyralis luciferase – biochemical, luminescence, purified enzyme, 2006 set, primary screen (AID 1141).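 Note: cell-free assay with purified firefly luciferase at 100 ng per well in PBS; test concentration not given here.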 The following applies: purified firefly luciferase, SteadyGlo luminescence, 30 min; higher = more signal, called active from +8 up or from −8 down.

Active and inactive are the calls of the source.

Chain of Luciferin 4-monooxygenase (Photinus pyralis) (P08659 whole entry, looked up): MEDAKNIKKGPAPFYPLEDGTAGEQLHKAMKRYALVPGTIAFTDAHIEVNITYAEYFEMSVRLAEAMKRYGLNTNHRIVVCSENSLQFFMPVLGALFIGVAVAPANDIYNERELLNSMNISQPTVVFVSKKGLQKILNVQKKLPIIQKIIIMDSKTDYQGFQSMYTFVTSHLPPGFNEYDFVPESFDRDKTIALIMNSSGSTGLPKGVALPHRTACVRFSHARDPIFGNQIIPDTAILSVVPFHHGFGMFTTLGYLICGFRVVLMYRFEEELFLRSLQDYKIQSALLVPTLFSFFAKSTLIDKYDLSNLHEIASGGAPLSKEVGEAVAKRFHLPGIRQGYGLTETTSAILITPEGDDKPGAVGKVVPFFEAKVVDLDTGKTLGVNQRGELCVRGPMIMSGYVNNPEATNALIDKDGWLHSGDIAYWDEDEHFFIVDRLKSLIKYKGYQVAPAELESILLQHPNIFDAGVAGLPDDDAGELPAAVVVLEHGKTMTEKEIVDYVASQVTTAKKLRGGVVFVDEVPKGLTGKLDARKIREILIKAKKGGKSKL
Chain of Follistatin (Homo sapiens) (P19883 whole entry, looked up): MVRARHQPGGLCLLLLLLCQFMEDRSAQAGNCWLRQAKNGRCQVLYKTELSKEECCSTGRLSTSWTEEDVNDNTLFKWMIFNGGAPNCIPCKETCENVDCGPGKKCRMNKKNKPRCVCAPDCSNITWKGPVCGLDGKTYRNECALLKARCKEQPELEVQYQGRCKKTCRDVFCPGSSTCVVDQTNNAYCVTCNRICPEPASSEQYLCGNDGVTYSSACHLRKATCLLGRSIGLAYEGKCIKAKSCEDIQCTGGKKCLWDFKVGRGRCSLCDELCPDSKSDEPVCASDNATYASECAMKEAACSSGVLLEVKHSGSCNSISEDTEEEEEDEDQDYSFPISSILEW
Chain of Focal adhesion kinase 1 (Homo sapiens) (Q05397 whole entry, looked up): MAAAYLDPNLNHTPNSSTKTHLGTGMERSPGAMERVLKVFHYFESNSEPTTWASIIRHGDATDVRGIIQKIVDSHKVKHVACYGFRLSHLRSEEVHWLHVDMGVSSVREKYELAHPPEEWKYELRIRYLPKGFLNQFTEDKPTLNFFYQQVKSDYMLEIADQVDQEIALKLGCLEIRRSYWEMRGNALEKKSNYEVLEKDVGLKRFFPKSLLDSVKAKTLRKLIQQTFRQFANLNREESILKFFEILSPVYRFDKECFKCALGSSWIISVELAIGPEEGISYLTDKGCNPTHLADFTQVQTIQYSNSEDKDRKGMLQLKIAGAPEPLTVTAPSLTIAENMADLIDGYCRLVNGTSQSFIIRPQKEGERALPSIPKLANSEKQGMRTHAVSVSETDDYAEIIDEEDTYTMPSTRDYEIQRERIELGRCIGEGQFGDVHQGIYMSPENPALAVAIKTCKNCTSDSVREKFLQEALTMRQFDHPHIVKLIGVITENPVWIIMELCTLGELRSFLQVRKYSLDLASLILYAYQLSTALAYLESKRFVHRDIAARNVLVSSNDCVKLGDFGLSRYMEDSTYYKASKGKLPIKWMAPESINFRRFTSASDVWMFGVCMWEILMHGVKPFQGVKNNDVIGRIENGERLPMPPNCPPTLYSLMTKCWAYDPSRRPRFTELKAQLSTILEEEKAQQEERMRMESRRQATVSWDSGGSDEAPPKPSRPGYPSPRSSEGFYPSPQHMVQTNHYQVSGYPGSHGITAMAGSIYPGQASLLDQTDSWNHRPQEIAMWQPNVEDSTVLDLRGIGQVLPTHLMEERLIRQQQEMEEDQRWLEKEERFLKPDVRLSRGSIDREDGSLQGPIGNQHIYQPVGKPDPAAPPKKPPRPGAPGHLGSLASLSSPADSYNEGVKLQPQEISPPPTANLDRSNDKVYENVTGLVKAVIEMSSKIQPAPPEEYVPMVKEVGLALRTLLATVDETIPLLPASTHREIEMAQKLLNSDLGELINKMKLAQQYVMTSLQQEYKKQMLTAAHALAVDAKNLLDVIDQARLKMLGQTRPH
Chain of Albumin (Bos taurus) (P02769 whole entry, looked up): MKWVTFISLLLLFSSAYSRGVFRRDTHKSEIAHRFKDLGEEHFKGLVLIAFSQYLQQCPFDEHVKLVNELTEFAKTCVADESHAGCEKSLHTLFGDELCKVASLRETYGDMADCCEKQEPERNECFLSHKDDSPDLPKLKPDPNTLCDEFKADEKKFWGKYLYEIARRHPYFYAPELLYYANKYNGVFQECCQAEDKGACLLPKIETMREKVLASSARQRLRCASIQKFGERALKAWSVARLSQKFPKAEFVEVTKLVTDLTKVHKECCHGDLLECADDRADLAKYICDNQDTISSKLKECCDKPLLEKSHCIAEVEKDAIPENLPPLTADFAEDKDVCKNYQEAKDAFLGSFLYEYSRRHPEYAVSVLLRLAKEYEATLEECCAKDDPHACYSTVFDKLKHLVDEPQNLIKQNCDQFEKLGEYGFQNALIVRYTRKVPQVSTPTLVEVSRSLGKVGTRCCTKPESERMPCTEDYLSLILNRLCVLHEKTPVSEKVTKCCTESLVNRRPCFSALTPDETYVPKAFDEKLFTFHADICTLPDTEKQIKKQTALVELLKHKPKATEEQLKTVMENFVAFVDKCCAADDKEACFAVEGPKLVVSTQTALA
Chain of Fibroblast growth factor 2 (Homo sapiens) (P09038 whole entry, looked up): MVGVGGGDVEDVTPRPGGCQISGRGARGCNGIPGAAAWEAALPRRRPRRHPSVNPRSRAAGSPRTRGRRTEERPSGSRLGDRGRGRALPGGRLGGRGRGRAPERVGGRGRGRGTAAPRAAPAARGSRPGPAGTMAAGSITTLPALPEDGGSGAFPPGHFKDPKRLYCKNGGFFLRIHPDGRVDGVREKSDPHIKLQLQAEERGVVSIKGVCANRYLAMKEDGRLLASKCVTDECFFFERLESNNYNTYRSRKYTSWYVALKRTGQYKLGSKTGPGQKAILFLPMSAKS
Chain of Concanavalin-A (Canavalia ensiformis) (P02866 whole entry, looked up): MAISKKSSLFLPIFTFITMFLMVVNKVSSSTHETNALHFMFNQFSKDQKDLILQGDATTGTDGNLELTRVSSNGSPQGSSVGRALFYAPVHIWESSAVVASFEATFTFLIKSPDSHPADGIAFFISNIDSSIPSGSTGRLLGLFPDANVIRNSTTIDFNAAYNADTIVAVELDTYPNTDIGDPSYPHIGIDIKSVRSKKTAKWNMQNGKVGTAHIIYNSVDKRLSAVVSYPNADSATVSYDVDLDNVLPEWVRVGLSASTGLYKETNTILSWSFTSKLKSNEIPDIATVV

`COCCOC(=O)N1C(=O)[C@@]2(c3cc(C#CCCO)ccc31)[C@H](C(=O)N1CCCCCCC1)[C@H]1C(=O)O[C@H](c3ccccc3)[C@H](c3ccccc3)N1[C@@H]2c1ccccc1OCCO`: the composite z-score in the assay with Albumin (Bos taurus) turned out to be 0.951; in assay [2] it was 1.46; in [3], 0.662; in [4], 0.599; in [5], 2.89; in [6] it was 0.359. The composite z-score in the assay on Sam68 (KHDRBS1) came to 1.32; in assay [7], 1.14; in assay [8], 1.09; in [9], 0.573; in [10], 1.19; in assay [11], 0.686. Besides, the composite z-score in assay [12] came to 0.885; in [13] it was 1.45; in assay [14], 0.819; in the assay with Lefty1, 1.41; in assay [16] it was 1.25. Moreover, the composite Z-score in [1] was 3.51 (inactive). Also, the figures for the z-score in assay [15] and in assay [17] were -0.971 and -1.29 (inactive), respectively.
For `COc1cc(NN2C(C(O)C3CCCCC3)C=CC3C(=O)N(C)C(=O)C32)cc(OC)c1OC` (stereo not given), the composite z-score with Albumin (Bos taurus) is 1.04; in assay [2], 0.678; in [3], 0.22; in assay [4], 0.424; in assay [5], 2.78; in assay [6], 0.339. The composite z-score with Sam68 (KHDRBS1) was 1.32; in assay [7] it was -0.531; in assay [8], 1.15; in assay [9], 0.901; in assay [10], 1.23; in [11], 1.97. In addition, the composite z-score in assay [12] was 1; in assay [13] it was 0.954; in assay [14] it was -0.0452; with Lefty1 it was -0.608; in assay [16] it was 1.16. Besides, in [1], the composite Z-score is 1.37 (inactive). The z-score in [15] is 1.75; in assay [17], -0.527 (inactive).
Take `COc1cc(CO)cc(I)c1O[C@H]1C=C(C(=O)NCCO)C[C@@H](NCC2CCCCC2)[C@@H]1O`: the composite z-score was 0.0439 in the assay with Albumin (Bos taurus); 0.107 in assay [2]; -0.104 in [3]; 0.681 in assay [4]; 1.14 in assay [5]; -0.102 in [6]. Further, the composite z-score in the assay on Sam68 (KHDRBS1) came out at 0.408; in assay [7], 0.168; in assay [8], 0.324; in [9], 0.72; in [10] it was 0.283; in [11] it was 0.211. Besides, the composite z-score in [12] is 0.0646; in assay [13], 0.521; in assay [14] it was 0.566; in the assay on Lefty1 it was 0.302; in assay [16], 0.672. In [1], the composite Z-score was -0.442 (inactive). Also, the values for the z-score in [15] and in assay [17] were -0.0493 and 0.734 (inactive), respectively.
`C[C@]1(C(=O)O)c2ccccc2C(=O)N(Cc2ccc(OC(F)(F)F)cc2)[C@H]1c1ccc(CO)cc1`: the composite z-score with Albumin (Bos taurus) was 0.12; in assay [2], -0.104; in assay [3] it was 0.109; in assay [4], 0.73; in [5] it was 1.61; in [6] it was 0.902. The composite z-score in the assay with Sam68 (KHDRBS1) is -0.0536; in assay [7] it was -0.758; in [8], -0.783; in assay [9], 1.1; in [10], 0.409; in assay [11], 0.609. In addition, the composite z-score in assay [12] is 0.0748; in [13] it was -0.156; in [14], -0.381; in the assay with Lefty1 it was -0.685; in assay [16], 0.596. Besides, the composite Z-score in assay [1] was 0.219 (inactive). The values for the z-score in assay [15] and in [17] were 0.447 and 0.0795 (inactive), respectively.
Consider `C=C/C=C/[C@@H]1C(=C)CN([C@@H](Cc2ccccc2)C(=O)OC)[C@H]1[C@@H](O)Cc1ccccc1`, for which the composite z-score with Albumin (Bos taurus) was 0.0797; in assay [2], -0.0343; in assay [3], -0.115; in assay [4], 0.311; in [5] it was 1.07; in [6], 0.137. Moreover, the composite z-score was determined as 1.09 in the assay with Sam68 (KHDRBS1); 0.177 in [7]; 0.861 in assay [8]; 0.507 in [9]; 1.07 in [10]; 0.507 in assay [11]. For the same compound, the composite z-score was 0.807 in [12]; 0.818 in assay [13]; 0.227 in [14]; 0.446 in the assay with Lefty1; 0.635 in assay [16]. Moreover, in assay [1], the composite Z-score is 0.3 (inactive). In addition, the values for the z-score in [15] and in assay [17] were 0.718 and -0.053 (inactive), respectively.
For `CN1C(=O)C2C(C1=O)C1C=C(CCCO)C2C(c2cccs2)N1Cc1cc2c(cc1Br)OCO2` (stereo not given), the composite z-score in the assay with Albumin (Bos taurus) is 1.01; in [2], 0.323; in [3], -0.144; in assay [4], 0.805; in [5], 2.24; in [6], 1.09. The composite z-score is 1.3 in the assay on Sam68 (KHDRBS1); 0.171 in [7]; 1.18 in assay [8]; 1.12 in assay [9]; 1.22 in assay [10]; 1.07 in [11]. For the same compound, the composite z-score in assay [12] stood at 1.04; in assay [13], 1.35; in assay [14], 0.502; in the assay on Lefty1, 0.265; in assay [16], 1.17. The composite Z-score in [1] is 1.13 (inactive). Further, the z-score in [15] is 0.903; in assay [17], -1.48 (inactive).
For the compound `COc1ccc(C(O)C2C=CC3C(=O)N(c4ccccc4)C(=O)C3N2Nc2ccccc2F)cc1` (stereo not given), the composite z-score with Albumin (Bos taurus) came out at 0.894; in assay [2] it was 0.154; in assay [3], 0.12; in assay [4], 0.399; in [5] it was 1.69; in assay [6] it was 1.14. The composite z-score was 1.2 in the assay with Sam68 (KHDRBS1); -0.798 in [7]; 0.515 in [8]; 2.35 in assay [9]; 1.18 in [10]; 0.616 in [11]. For the same compound, the composite z-score in [12] is 0.918; in [13] it was 0.244; in assay [14] it was -0.276; with Lefty1 it was -0.2; in assay [16], 0.265. In addition, the composite Z-score in assay [1] was 0.319 (inactive). In addition, the z-score in assay [15] was -0.652; in [17], 1.31 (inactive).
Regarding `C=CCC(OC(C)=O)[C@@H]1[C@@H](N(Cc2ccc(-c3ccccc3)cc2)C(=O)Cc2ccc(F)cc2)c2cc(OCCCO)ccc2N1C(=O)Cc1ccc2ccccc2c1` (stereo not given in full), the composite z-score with Albumin (Bos taurus) is 0.232; in assay [2], -0.0931; in assay [3], -0.046; in assay [4], 0.244; in assay [5], 1.29; in assay [6], 0.201. Further, the composite z-score in the assay on Sam68 (KHDRBS1) is -0.869; in [7], -0.353; in assay [8], -0.474; in assay [9], -0.631; in [10], -0.0842; in [11] it was 0.318. The composite z-score in assay [12] was -0.198; in assay [13], 0.305; in assay [14] it was -0.0712; in the assay on Lefty1, -0.0639; in assay [16], 0.139. Also, the composite Z-score in assay [1] is -0.34 (inactive). In addition, the z-score in [15] is 1.85; in assay [17], -1.2 (inactive).
As for `[N-]=[N+]=Nc1ccccc1[C@@H]1OC(c2ccc(OCCCO)cc2)=N[C@]1(Cc1ccccc1)C(=O)NCc1ccccc1`, the composite z-score in the assay with Albumin (Bos taurus) was determined as 0.955; in assay [2] it was 0.367; in assay [3] it was 0.156; in [4], 0.379; in [5] it was 2.74; in assay [6], 1.13. The composite z-score with Sam68 (KHDRBS1) was 1.3; in assay [7], -0.553; in [8], 1.18; in assay [9], 1.27; in [10], 1.17; in [11] it was 0.763. Besides, the composite z-score in assay [12] came out at 0.798; in [13], 0.852; in [14] it was 0.409; with Lefty1, 0.491; in assay [16], 1.36. Also, the composite Z-score in assay [1] was -0.128 (inactive). Also, the z-score in assay [15] is -1.63; in [17] it was -5.74 (inactive).
